High-throughput results deposited in PubChem BioAssay by National Center for Advancing Translational Sciences (NCATS).
A selection: hits, their analogues and other compounds. The true share with any hit is near 2.5%.
Pol eta inh-1: DNA polymerase eta (human) inhibition. Q9Y253. hit rate 1.2% among 390,000. recombinant Pol eta, fluorescent DNA replication assay. Potency, µM (titrated, usually from 114 µM), hits mostly inhibitors
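Pol eta (10 nM) was preincubated with compounds for 15 min at room temperature, after which fluorescent replication substrate (50 nM final) was added to start the reaction. Fluorescence was read kinetically at 0 and 10 min.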
POLB inh: blocks human DNA polymerase beta activity. P06746. Pol beta primer extension/strand displacement, fluorescence kinetic. Potency, µM (highest dose often 114 µM), actives largely listed as inhibitors. hit rate 1.3% among 340,000. AID 485314
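Kinetic readout of DNA synthesis with strand displacement by Pol beta. Compound and 10 nM enzyme sit 15 min at room temperature; 50 nM substrate starts the reaction, read immediately and at 10 min.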
L3MBTL1 inh: L3MBTL1 (human) inhibition. Potency, µM (top dose mostly 57.1 µM), most hits filed as inhibitors. Q9Y468. hit rate 0.66% among 230,000. AlphaScreen L3MBTL1–H3K9me1 peptide binding; also: nearly all actives have a fitted effect of over 60% in size
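First, the protein-peptide complex forms for 30 min at room temperature (L3MBTL1 50 nM, biotinylated H3K9me1 peptide 75 nM). Next, compounds are pin-transferred and incubated 30 min. Finally, AlphaScreen beads are added and read after 30 min.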
POLI inh: blocks human DNA polymerase iota activity; Pol iota fluorescent replication assay, 10 min; hit rate 1% among 390,000; Potency, µM (titrated, usually from 115 µM), actives largely listed as inhibitors
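Fluorescent replication assay read twice, at 0 min and 10 min after adding 50 nM (final) substrate. Enzyme (10 nM) and compounds were first incubated 15 min at room temperature; enzyme-free buffer wells were negative controls.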
Pol kappa inh-1: blocks human DNA polymerase kappa activity; purified Pol kappa, fluorescent DNA synthesis assay, 10 min; Potency, µM (top dose mostly 107 µM), hits mostly inhibitors; hit rate 0.53% among 400,000; AID 588579
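Activity was followed as the change in fluorescence between reads at 0 and 10 min after starting the reaction with 50 nM substrate. Beforehand, 10 nM polymerase had been preincubated with compound for 15 min at room temperature.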
WRN inhibitor: WRN helicase (human) inhibition. Q14191. WRN helicase unwinding, fluorescent forked duplex, kinetic. Potency, µM (series often up to 114 µM), usual class: inhibitors. hit rate 0.46% among 360,000. AID 651768; also: nearly all actives have a fitted effect of over 55% in size
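Screening of the MLSMR collection measured strand separation of a quenched forked DNA duplex (100 nM) by 20 nM WRN with 2 mM ATP, all final. Compounds were preincubated with enzyme 15 min at room temperature.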
GALK inh confirm: confirmation of human galactokinase (GALK) inhibitors; hit rate 70% among 150; shares compounds with Pol eta inh-1; Potency, µM (doses to about 115 µM), usual class: inhibitors; purified GALK, Kinase-Glo ATP depletion luminescence
Redox cycling: redox cycling activity in phenol red-HRP assay; shares compounds with Pol eta inh-1; Phenol red-HRP H2O2 redox cycling, absorbance 600 nm; Potency, µM (doses to about 115 µM), hits mostly inhibitors; hit rate 40% among 150; AID 2035
HEK293 tox: reduces HEK-293 cell viability in GALK counter-screen; shares compounds with Pol eta inh-1; HEK-293 viability, ATP luminescence (CellTiter-Glo), 24/48 h; Potency, µM (top dose mostly 46.1 µM), actives largely listed as inhibitors; hit rate 10% among 170
Pol kappa inh-2: Pol kappa (human) inhibition, cherry-pick confirmation; hit rate 76% among 920; Potency, µM, most hits filed as inhibitors; shares compounds with Pol eta inh-1; purified Pol-kappa, fluorescent strand-displacement substrate
Pol eta inh-2: confirmation of human DNA polymerase eta inhibitors; Pol eta primer extension, TAMRA/BHQ fluorescence, 10 min; shares compounds with Pol eta inh-1; AID 720502; hit rate 64% among 2,600; Potency, µM, actives largely listed as inhibitors
Large screens that a line does not name were inactive (follow-up assays come after a bar, where shown). Calls follow the shape of the dose curve; as a rule, active = well fitted curve in the direction sought with a large enough effect; inconclusive = small, poorly fitted or top-dose-only effect, or another doubt; inactive = no such curve, though single readings can be large; an effect the other way counts as inactive or inconclusive.

CC(/C=C1\SC(=S)N(NS(=O)(=O)c2ccc(C)cc2)C1=O)=C\c1ccccc1	Pol eta inh-1 40µM, POLB inh 40µM, POLI inh inconclusive, WRN inhibitor inconclusive | Pol eta inh-2 inconclusive
COc1ccccc1NC(=O)C(C)Sc1nnc2ccc3ccccc3n12 (stereo not given)	none (no result: L3MBTL1 inh, WRN inhibitor)
Nc1ccc(C(=O)Nc2ccc3c(O)cc(S(=O)(=O)O)cc3c2)cc1	Pol eta inh-1 11µM, POLI inh inconclusive, Pol kappa inh-1 inconclusive (no result: POLB inh, L3MBTL1 inh) | Pol kappa inh-2 inconclusive | Pol eta inh-2 76
CCOC(=O)/C=C(\C)Sc1cc(O)c2ccccc2c1O	Pol eta inh-1 28µM, POLB inh 35µM, L3MBTL1 inh inconclusive, POLI inh inconclusive | GALK inh confirm 30µM | Redox cycling 19µM | HEK293 tox inconclusive
CSCCCNC(=S)Nc1cccc(S(=O)(=O)NC2=NCCC2)c1	none
CN(C)C(=O)c1ccc(-c2nc(N(C)C)c3ccccc3n2)cc1	none (no result: Pol eta inh-1, POLB inh, L3MBTL1 inh, POLI inh, WRN inhibitor)
CC1C/C(=C/c2ccncc2)C(=O)/C(=C/c2ccncc2)C1 (stereo not given)	Pol eta inh-1 32µM, POLI inh inconclusive, WRN inhibitor inconclusive (no result: L3MBTL1 inh) | Pol eta inh-2 76
O=C(O)C1CCCCC1C(=O)N1CC=C(c2ccccc2)CC1 (stereo not given)	none
CCN(CC(=O)Nc1ccc(NC(C)=O)cc1)C(=O)CSc1ncnc2sc(C)c(C)c12	Pol eta inh-1 inconclusive, POLI inh inconclusive (no result: POLB inh) | Pol eta inh-2 inconclusive
CC(C)(O)CCCC(C)(O)c1ccc(C(=O)O)cc1O (stereo not given)	Pol eta inh-1 10µM, POLB inh 39.8µM, POLI inh 35.5µM, Pol kappa inh-1 inconclusive (no result: L3MBTL1 inh) | Pol eta inh-2 60.1
COc1ccc(-c2ccc(=O)n(Cc3ccccc3)n2)cc1	none
COc1ccc(NC(=O)CSc2nc(-c3ccco3)cc(C(F)(F)F)n2)cc1Cl	none (no result: L3MBTL1 inh, WRN inhibitor)
Cc1cc(=O)oc2cc(OCC(=O)N3c4ccccc4NC(=O)C3(C)C)ccc12	Pol eta inh-1 56µM, L3MBTL1 inh inconclusive, POLI inh 40µM, Pol kappa inh-1 inconclusive (no result: POLB inh) | Pol eta inh-2 inconclusive
Nc1nnc2cc(Br)ccc2n1	none (no result: POLB inh, L3MBTL1 inh, POLI inh, Pol kappa inh-1)
CCc1ccc(NC(=O)/C(C#N)=C\c2ccc(OC)c(C(=O)O)c2)cc1	none
C/C(=N\Nc1ccc(Cl)c(C(=O)O)c1)c1ccc(Br)s1	Pol eta inh-1 20µM, POLB inh 50µM, POLI inh inconclusive, Pol kappa inh-1 inconclusive, WRN inhibitor inconclusive (no result: L3MBTL1 inh) | Pol eta inh-2 27
COc1ccc(NC(=O)c2cc3c(=O)n(C)c4ccccc4c3n2C)cc1Cl	none (no result: L3MBTL1 inh)
Cc1cc(/C=c2\sc3nc4ccccc4n3c2=O)c(C)n1-c1ccc(C(=O)O)cc1	Pol eta inh-1 22.4µM, POLB inh 22.4µM, POLI inh 44.7µM, WRN inhibitor inconclusive | Pol eta inh-2 inconclusive
COc1ccc(CCNC(=O)CCCn2c(=O)c3ccccc3n(CC(=O)Nc3ccccc3C)c2=O)cc1OC	POLB inh inconclusive (no result: L3MBTL1 inh, WRN inhibitor)
O=C(CSc1nc2ccc(S(=O)(=O)N3CCOCC3)cc2[nH]1)N1CCOCC1	none (no result: L3MBTL1 inh) | Pol kappa inh-2 29.9 | Pol eta inh-2 inconclusive
C#Cc1ccc([C@H]2C=C(C(=O)O)O[C@@H](OCc3ccc(CO)cc3)C2)cc1	Pol eta inh-1 35µM, POLB inh 28µM, POLI inh inconclusive, Pol kappa inh-1 inconclusive | Pol kappa inh-2 42
O=C(c1ccc(Br)cc1)C1CCc2occc2C1=O (stereo not given)	Pol eta inh-1 inconclusive, POLB inh inconclusive (no result: L3MBTL1 inh)
COc1ccc(Cl)cc1NC(=O)c1c(C(=O)Nc2cccc(C)c2C)sc2nc(C)cc(=O)n12	none (no result: L3MBTL1 inh, WRN inhibitor)
Cc1nnc(SCC2=C(C(=O)O)N3C(=O)C(NC(=O)C(C)n4nc(C(F)(F)F)cc4C)C3SC2)s1 (stereo not given)	Pol eta inh-1 22µM, POLB inh 18µM (no result: L3MBTL1 inh) | Pol eta inh-2 27
Cc1cc(C=C2C(=O)c3ccccc3C2=O)c(C)n1-c1ccc(C(=O)O)cc1	Pol eta inh-1 25.1µM, POLB inh inconclusive, L3MBTL1 inh inconclusive, POLI inh 35.5µM, Pol kappa inh-1 inconclusive, WRN inhibitor inconclusive | Pol eta inh-2 inconclusive
COC(=O)c1ccc(Cn2cc(/C=C\[N+](=O)[O-])c3ccccc32)o1	POLI inh inconclusive
CCN1C(=O)/C(=C/C=C2/Sc3ccccc3N2CCO)SC1=S	POLI inh inconclusive
Cn1nnnc1SCC(=O)NCc1ccco1	none
COc1ccc(N=C2S/C(=C\c3ccc(OC(C)C(=O)O)c(OC)c3)C(=O)N2CCc2c[nH]c3ccccc23)cc1 (stereo not given)	Pol eta inh-1 32µM, POLB inh 35µM, POLI inh inconclusive, Pol kappa inh-1 inconclusive | GALK inh confirm 42µM | Redox cycling inactive | HEK293 tox inactive
O=C(CSCn1nnc2c(=O)[nH]c(Cc3ccc(F)cc3)nc21)Nc1ccccc1	none (no result: L3MBTL1 inh, WRN inhibitor)
Cc1ccccc1-n1c(C)cc(/C=N/Nc2ccc([N+](=O)[O-])cn2)c1C	none (no result: L3MBTL1 inh)
Cc1ccc(NC(=O)C2Cc3ccccc3CN2C(=O)c2ccco2)cc1S(=O)(=O)N(C)C (stereo not given)	POLB inh inconclusive, POLI inh inconclusive (no result: L3MBTL1 inh)
CCCn1c(=N)c(C(=O)NCc2ccco2)cc2c(=O)n3cc(C)ccc3nc21	POLI inh inconclusive (no result: L3MBTL1 inh, WRN inhibitor)
CC1CCC/C=C/C(=O)c2c(O)cc(O)cc2CC(=O)O1 (stereo not given)	Pol eta inh-1 35µM, POLI inh 18µM, Pol kappa inh-1 79µM (no result: L3MBTL1 inh) | Pol eta inh-2 76
Cc1ccc2ccccc2[n+]1[O-]	none (no result: Pol eta inh-1, POLB inh, L3MBTL1 inh, WRN inhibitor)
